ST2 IL33 inh: IL1RL1 inhibition; inhibition, % for hits at 17 µM; Q01638; AlphaLISA ST2-Fc/biotin-IL-33 interaction, 1 h; AID 1259354; 78,000 tested, 2.3% active; in the data active means inhibition above about 30%
Target sequence (Q01638 whole entry, looked up): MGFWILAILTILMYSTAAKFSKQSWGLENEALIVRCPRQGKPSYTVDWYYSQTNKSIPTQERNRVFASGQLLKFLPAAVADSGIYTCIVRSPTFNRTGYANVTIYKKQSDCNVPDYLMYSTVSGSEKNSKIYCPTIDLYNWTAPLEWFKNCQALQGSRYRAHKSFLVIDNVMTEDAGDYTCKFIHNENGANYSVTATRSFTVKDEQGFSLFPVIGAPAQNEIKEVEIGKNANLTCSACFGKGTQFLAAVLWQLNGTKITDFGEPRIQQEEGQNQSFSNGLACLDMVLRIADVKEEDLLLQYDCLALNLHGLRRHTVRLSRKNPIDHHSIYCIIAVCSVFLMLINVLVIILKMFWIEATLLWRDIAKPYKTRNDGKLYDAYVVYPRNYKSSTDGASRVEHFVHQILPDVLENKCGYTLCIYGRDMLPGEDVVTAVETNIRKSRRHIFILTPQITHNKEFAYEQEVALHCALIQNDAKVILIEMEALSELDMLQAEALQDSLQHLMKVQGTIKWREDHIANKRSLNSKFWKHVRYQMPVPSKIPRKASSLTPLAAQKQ
The depositor's hits bear a star; i = inactive. The full list was thinned out, with hits kept by preference.

SMILES | ST2 IL33 inh
Cn1nc(-c2ccc3ccccc3c2)cc1[C@H]1CN2CC[C@H]1C[C@@H]2CNC(=S)Nc1cccc(C#N)c1 | i
N#CC1=C(N)Oc2n[nH]c(C(F)(F)F)c2C1c1ccc(F)cc1 (stereo not drawn) | i
Cc1ccc(C(C)Nc2ccc(-c3nc(C4CC4)no3)cn2)cn1 (stereo not drawn) | i
Cc1ccc(CN2CCN(c3ccc(Cl)cc3)CC2)cc1 | i
COc1ccc(CN2CCN(c3ccccc3)CC2)c(OC)c1 | i
Cn1nc(-c2cccs2)cc1[C@H]1CN2CC[C@H]1C[C@@H]2CNC(=O)Nc1cccc(C#N)c1 | 35.0%*
CC(=O)n1cc(C2C(=O)NC(=O)NC2=O)c2ccccc21 | i
COc1ccc(N2CCN(Cc3ccc(OC)c(C)c3)CC2)cc1 | 36.0%*
Fc1ccc(CN2CCN(c3ccccc3)CC2)c(F)c1 | i
C=C[C@H]1CN2CC[C@H]1C[C@@H]2CNCc1ccc(C(C)C)cc1 | i
N#CC1=C(N)Oc2n[nH]c(-c3ccc(F)cc3)c2C1c1ccc(F)cc1 (stereo not drawn) | 32.0%*
c1ccc(CN2CCN(c3ccccc3)CC2)cc1 | i
CC1CCN(C[C@H]2CN3CC[C@H]2C[C@@H]3CNC(=S)Nc2ccc(-n3cccn3)cc2)CC1 | i
CSCC(=O)Nc1ccc(=O)n2c1[C@@H]1C[C@@H](CN(C(=O)NC3CCCCC3)C1)C2 | i
COc1ccc(-n2nc(C(F)(F)F)cc2-c2ccc(Cl)cc2)cc1 | i
CN(C)c1ccc(CN2CC=C(c3ccc(F)cc3)CC2)cc1 | 40.0%*
N#Cc1cccc(-c2ccc(=O)n3c2[C@@H]2C[C@@H](CN(C(=O)c4ccc(F)cc4)C2)C3)c1 | i
C[Se]C[C@H](N)C(=O)O | i
COc1ccccc1N1CCN(Cc2cccc(Cl)c2)CC1 | i
COc1ccc(CN2CCN(CCO)CC2)cc1C | i
N#CC1=C(N)Oc2c(c(=O)oc3ccccc23)C1c1ccc(F)cc1 (stereo not drawn) | i
Nc1c2c(nc3ccccc13)CCCCC2 | i
COc1ccc(CN2CCN(c3ccccc3F)CC2)cc1 | i
NC(Cc1cc(O)c(O)cc1O)C(=O)O (stereo not drawn) | 95.0%*
CC12CCC3C(CCC4=C(O)C(=O)CCC43C)C1CCC2=O (stereo not drawn) | i
SMILES | ST2 IL33 inh
CC[C@H]1CN2CC[C@H]1C[C@@H]2CNC(=O)Nc1cc(OC)cc(OC)c1 | i
COc1ccccc1N1CCN(Cc2ccc(Cl)cc2)CC1 | i
CCNC(=O)NC[C@H]1C[C@@H]2CCN1C[C@@H]2c1cc(-c2cccs2)nn1C | i
Cn1nc(-c2cccs2)cc1[C@H]1CN2CC[C@H]1C[C@@H]2CNC(=O)N1CCOCC1 | i
OC1[C@@H]2CC[C@H]1[C@H](N1CCCCC1)CC2 (stereo partly drawn) | i
COc1ccccc1N1CCN(Cc2cccc(F)c2)CC1 | i
Cc1ccc(C(=O)NC[C@H]2C[C@@H]3CCN2C[C@@H]3c2cc(-c3ccc(F)cc3)nn2C)cc1 | i
CC(=O)N1CCC2(CC1)CC(=O)c1cc(OCC(=O)N3CCC4(CC3)OCCO4)ccc1O2 | i
CN1CCc2nc(N)c(C#N)c(-c3ccc(Br)cc3)c2C1 | 34.0%*
Fc1ccc(CN2CCN(c3ccccc3Cl)CC2)cc1 | i
Cc1o[nH]c(=O)c1CC(N)C(=O)O (stereo not drawn) | i
COc1cc(/C=C/[N+](=O)[O-])c(OC)cc1C | 42.0%*
Clc1ccc(CN2CCN(c3ccccc3)CC2)c(Cl)c1 | 91.0%*
CCN1CCN(Cc2ccc(OC)c(C)c2)CC1 | i
COc1ccc(N2CCN(Cc3ccc(Cl)cc3Cl)CC2)cc1 | 36.0%*
CC1N=C(c2ccccc2)c2ccccc2N(CC(=O)NCC2CCCO2)C1=O (stereo not drawn) | i
O=C1C2CCCN2C(c2cccc(Cl)c2)N1c1ccccn1 (stereo not drawn) | i
CCCS(=O)(=O)Nc1ccc(=O)n2c1[C@@H]1C[C@@H](CN(C3CCN(C(C)=O)CC3)C1)C2 | i
CCc1ccc(CN2CCN(c3ccccc3OC)CC2)cc1 | 97.0%*
COc1ccc(CN2CCN(c3ccc(F)cc3)CC2)c(OC)c1 | i
CCCN1CCC(NC2C3CC4CC(C3)CC2C4)CC1 (stereo not drawn) | i
Fc1ccc(N2CCN(Cc3ccccc3)CC2)cc1 | i
Nc1n[nH]c(Cc2nc(N)n[nH]2)n1 | i
CN1CCC(N2C[C@@H]3C[C@H](C2)c2c(NC(=O)NC4CCCCC4)ccc(=O)n2C3)CC1 | i
Nc1cc2nc3ccccc3nc2cc1O | 56.0%*
SMILES | ST2 IL33 inh
O=C(COc1ccc(Cl)cc1)N1CCN(C2CCCCCC2)CC1 | i
CN(C)c1ccc(C(=O)NC[C@H]2C[C@@H]3CCN2C[C@@H]3c2cc(-c3ccccc3)nn2C)cc1 | i
Fc1ccc(CN2CCN(c3ccccc3)CC2)cc1 | i
CCOc1ccc(C(CN)CC(=O)O)cc1 (stereo not drawn) | i
S=C(NCc1ccco1)NC[C@H]1C[C@@H]2CCN1C[C@@H]2CN1CCSCC1 | i
O=C(NC[C@H]1C[C@@H]2CCN1C[C@@H]2CN1CCN(c2ccccc2)CC1)c1ccccc1 | i
